Source: PubChem BioAssay
TDP1 cell CPT – DT40-hTDP1 cell growth loss with CPT. chicken DT40 Tdp1-/-;hTDP1 cells + 20 nM CPT, ATP luminescence, 48 h. Potency, µM (series often up to 46.2 µM), without a hit: at the top dose activity change, negative = growth inhibition, most hits filed as inhibitors. hit rate 12% among 420,000. AID 686979; note: potency is the fitted concentration of half-maximal effect; nearly all actives have a fitted effect of over 55% in size
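Chicken DT40 Tdp1-/- cells stably complemented with human TDP1 were seeded at 400 cells/well in medium containing 20 nM camptothecin, exposed to pin-transferred compounds, and grown at 37 °C for at least 48 hr. Viability was read as ATP luminescence.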
HT1080-NT tox – kills 2HG-producing HT-1080-NT fibrosarcoma cells | Potency, µM (titrated, usually from 46.1 µM), for the others: top-dose activity, negative = less viability, hits mostly cytotoxic | hit rate 1.6% among 360,000 | HT-1080-NT fibrosarcoma viability, CellTiter-Glo ATP luminescence, 48 h | AID 686970;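 note: NT is the 2HG producing partner of a matched IDH1 knockdown line; potency is the fitted concentration of half-maximal effect; 0% = DMSO-treated cells and -100% = media-only wells without cells; nearly all actives have a fitted effect of over 55% in size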
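Viability of the 2HG-overproducing fibrosarcoma line after 48 hours of compound exposure at 37 degrees C was determined by luminescence with CellTiter-Glo, and concentration-effect curves were then fitted and categorized.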
IL1B secr inh – inhibitors of inflammasome signaling (IL-1 beta secretion). THP-1 LPS/ATP IL-1B secretion, AlphaLISA, 16 h; stronger effect = lower value. activity change, % at 57.5 µM. hit rate 4.7% among 360,000. AID 743279; in the data active = activity change below about -50%; inconclusive = mostly about -30% to -49%
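THP-1 cells pretreated 1 hr with compounds (up to 57.5 uM final), then stimulated with LPS (250 ng/mL final) plus ATP (1.25 mM final); secreted IL-1B measured by AlphaLISA after 16 hr, decreased signal indicating inhibition.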
HT1080 IDH1KD tx – HT-1080 IDH1 knockdown cell toxicity (counter line) | HT-1080 IDH1 knockdown viability, ATP luminescence, 48 h | Potency, µM (top dose mostly 46.1 µM), without a hit: at the top dose activity, negative = toxicity, hits mostly cytotoxic | hit rate 2% among 360,000 | AID 686971;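 note: potency is the fitted concentration of half-maximal effect; 0% = DMSO wells and -100% = cell-free medium wells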
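HT-1080-IDH1KD cells (IDH1 knocked down), 750/well in RPMI with 5% FBS, treated with compound 48 h at 37 degrees C. Viability by CellTiter-Glo luminescence, normalised to DMSO and no-cell wells; concentration-response curves classed.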
TDP1 cell noCPT – qHTS for Inhibitors of human tyrosyl-DNA phosphodiesterase 1 (TDP1): qHTS in cells in absence of CPT. DT40 Tdp1-/- hTDP1 cells, no CPT, ATP luminescence, 48 h. Potency, µM (top dose mostly 46.2 µM), for the others: at the highest dose activity change, negative = growth inhibition, actives largely listed as inhibitors. hit rate 15% among 420,000; note: potency is the fitted concentration of half-maximal effect; nearly all actives have a fitted effect of over 55% in size
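Growth kinetics read by CellTiter-Glo luminescence after ≥48 hr at 37 °C. Cells: DT40 Tdp1-/- stably carrying human TDP1, 400 per well, compound exposure in the absence of CPT (DMSO vehicle).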
The depositor's hits bear a star; ? = inconclusive; . = not tested or not shown. Rows were chosen to be rich in hits. Some 19% of all compounds tested hit in one or more screens of this group. Unless noted, calls come from the whole dose curve; as a rule, active = well fitted curve in the direction sought with a large enough effect; inconclusive = small, poorly fitted or top-dose-only effect, or another doubt; inactive = no such curve, though single readings can be large; an effect the other way counts as inactive or inconclusive. Unless noted, % is set by controls: 0 for no effect and ±100 for the full control effect.

SMILES	TDP1 cell CPT	HT1080-NT tox	IL1B secr inh	HT1080 IDH1KD tx	TDP1 cell noCPT
COc1ccccc1OCC(=O)NCC1CCCN(C(=O)c2ccccc2C(C)=O)C1 (configuration not stated)	8%	6%	-7	14%	3%
CC[N+]1(C)CCC(=C2c3ccccc3CC(=O)c3sccc32)CC1 (configuration not stated)	-19%	0%	-9	0%	-16%
CN(C)c1ccc(C(c2ccc(N(C)C)cc2)C(O)c2ccccc2)cc1 (configuration not stated)	?	11%	-55*	16%	?
Cc1csc(NC(C)c2nc3cc(C(F)(F)F)ccc3n2CCOCCO)n1 (configuration not stated)	?	4%	8	2%	-23%
Cc1ccc(C(=O)NCc2ccncc2)cc1S(=O)(=O)Nc1cccc(C)c1C	-10%	-11%	6	-5%	5%
CC1Cc2ccccc2N1C(=O)CSc1nncn1C (configuration not stated)	8%	18%	4	6%	-20%
COC(=O)[C@@]1(Cc2ccc(OC)cc2)[C@@H]2[C@@H](CC(=O)[C@H]2CC(=O)C(=O)N(C)C)CN1C(=O)c1ccccc1	23µM*	1%	-21	-1%	?
CCc1ccc(NS(=O)(=O)c2ccc3[nH]cc(C(=O)NC4CCCC4)c(=O)c3c2)cc1	-23%	.	.	.	?
COc1ccc(NC(=O)CSc2nc(-c3ccco3)cc(C(F)(F)F)n2)cc1	?	.	.	.	8.2µM*
CCSc1ccccc1C(=O)n1nnc2ccccc21	13µM*	?	10	?	?
Cc1ccccc1OCC(=O)NNC(=S)NC(=O)c1ccco1	22µM*	?	76	8.9µM*	10µM*
COC(=O)c1cc(C(=O)NCc2ccc3c(c2)OCO3)cc([N+](=O)[O-])c1	21%	-3%	-55*	-6%	-26%
O=C(NCc1ccccc1F)C(=O)NCC(c1ccco1)S(=O)(=O)c1ccccc1 (configuration not stated)	-25%	.	.	.	?
CCCNC(=O)CCn1cc(-c2ccc(OC)cc2)nc1-c1ccncc1	-24%	0%	-13	-1%	-2%
Cc1ccc(S(=O)(=O)N(C)C)cc1[N+](=O)[O-]	-14%	18%	-5	25%	?
C=CCc1ccccc1OCC(=O)N/N=C/c1ccc(OC(C)=O)cc1OC(C)=O	5.8µM*	-30%	57	?	6.5µM*
CCOc1cc(C(=O)OCC(=O)NCc2ccco2)cc(OCC)c1OCC	-28%	6%	-16	7%	?
Cc1cccc(C)c1NC(=O)CSCc1cnn(-c2ccccc2)c1-n1cccc1	10µM*	.	.	.	10µM*
O=C1c2[nH]nc(-c3ccccc3O)c2C(c2cccc(Cl)c2)N1Cc1ccco1 (configuration not stated)	?	?	-12	?	18µM*
CCOC(=O)Cn1c(S(=O)(=O)Cc2cccc(F)c2)nc(-c2ccccc2)c1-c1ccccc1	8.2µM*	-3%	-20	7.1µM*	10µM*
O=C(CN(C(=O)c1csnn1)c1cccc(C(F)(F)F)c1)NCc1ccc(F)cc1	0%	8%	-15	0%	-18%
c1ccc(CCNc2ncnc3ccccc23)cc1	0.52µM*	?	0	2.1µM*	0.65µM*
Cc1ccc(CNC(=O)c2ccc3c(c2)NC(=O)CS3)cc1	?	-2%	-19	0%	-20%
O=C(Nc1nnc(-c2ccc3c(c2)OCCO3)o1)C1CCCCC1	-28%	3%	21	1%	?
CCOc1ccccc1N(CC(=O)Nc1cccc(OC)c1)S(=O)(=O)c1ccccc1	29µM*	2%	10	-4%	?
COc1cc(C(=O)NC(=S)Nc2ccc3c(c2)C(=O)N(C)C3=O)cc(OC)c1OC	-4%	4%	6	-2%	3.7µM*
